We go through 29 compounds from PubChem BioAssay AID1851 (National Center for Advancing Translational Sciences (NCATS), 2009).

Structures are written as SMILES. Out of some 16,000 compounds screened, about 5,700 (36%) were called active. About 24% were inconclusive and are not listed. Calls follow the shape of the dose curve; as a rule, active = well fitted curve in the direction sought with a large enough effect; inconclusive = small, poorly fitted or top-dose-only effect, or effect the other way; inactive = no such curve, though single readings can be large or run the other way. Some of the results follow.
% is scaled to controls: 0 for no effect and ±100 for the full control effect.

The target of this experiment is Cytochrome P450 1A2 (Homo sapiens) (UniProt P05177). The experiment can be described thus: Cytochrome panel assay with activity outcomes. Conditions: recombinant CYP, pro-luciferin dealkylation, luminescence, p450-cyp1a2; series mostly up to 57.1 µM; activity, negative = inhibition: at the top concentration.
Chain of Cytochrome P450 1A2 (Homo sapiens) (P05177 whole entry, looked up): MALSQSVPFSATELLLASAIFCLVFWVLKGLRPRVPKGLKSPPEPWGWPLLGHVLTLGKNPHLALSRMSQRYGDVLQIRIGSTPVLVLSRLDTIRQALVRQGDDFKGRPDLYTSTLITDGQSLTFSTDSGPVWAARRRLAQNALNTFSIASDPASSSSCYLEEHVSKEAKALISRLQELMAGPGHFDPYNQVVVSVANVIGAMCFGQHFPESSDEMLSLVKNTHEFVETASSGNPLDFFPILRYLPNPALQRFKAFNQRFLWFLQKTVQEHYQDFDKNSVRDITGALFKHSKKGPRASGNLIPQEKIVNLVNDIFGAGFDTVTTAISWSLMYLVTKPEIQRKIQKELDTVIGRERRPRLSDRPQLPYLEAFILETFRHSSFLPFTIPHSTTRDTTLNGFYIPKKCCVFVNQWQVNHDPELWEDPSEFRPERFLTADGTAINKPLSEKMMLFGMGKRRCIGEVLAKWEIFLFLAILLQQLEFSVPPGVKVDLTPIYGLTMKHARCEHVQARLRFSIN
As to `NC[C@H](O)c1cc(O)c(O)cc1F`, the “activity, negative = inhibition” value is -15.4% (inactive).

As to `Cc1ncc([N+](=O)[O-])n1CCN=[N+]=[N-]`, the activity, negative = inhibition is -9.71% [at 11.4 µM] (inactive).

For `N=C(N)c1ccc(-c2ccc(-c3ccc(C(=N)N)cc3)o2)cc1`, the activity, negative = inhibition was -1.35% [at 11.4 µM] (inactive). For the compound `CCCCCCCC/C=C\CCCCCCCC(N)=O`, the AC50 was 6.31 µM (active).

With `N#CC(C#N)=Cc1cc(O)c(O)c(O)c1`, the AC50 entry was “inactive”.

Turning to `Nc1nc2ccc(Cl)cc2c2nc(-c3ccco3)nn12`, the AC50 is 0.0631 µM (active).

As to `C[C@]12CCC3c4ccc(OCC(=O)O)cc4CCC3C1CCC2=O` (some centres undefined), the “activity, negative = inhibition” value was 0.71% [at 2.29 µM] (inactive).

Regarding `N[C@H](CCl)C(=O)O`, the AC50 result was “inactive”.

As to `CN1CC[C@@]2(CCCN(C(=O)Oc3ccccc3)C2)C1`, the “activity, negative = inhibition” value is -21.9% (inactive).

`O=C(Nc1cccc(F)c1)N1CCC2(CC1)CCN(C(=O)Oc1ccccc1)CC2`: the “activity, negative = inhibition” value is -13.8% (inactive).

In the case of `C#CCN(C)[C@H](C)Cc1ccccc1`, the concentration at half-maximal activity (AC50) was 12.6 µM (active).

As to `O=C(Nc1cccc(F)c1)N1CC2(CCNCC2)C1`, the “activity, negative = inhibition” value was -5.1% (inactive).

For the compound `CC[C@H](C)C(=O)O[C@@H]1[C@H](O)[C@@H]2[C@H](CN3C[C@@H](C)CC[C@@H]3[C@@]2(C)O)[C@@H]2C[C@@]34O[C@@]5(O)[C@@H](OC(=O)[C@](C)(O)CC)CC[C@@]3(C)[C@H]5[C@H](OC(C)=O)[C@@H](OC(C)=O)[C@H]4[C@]12O`, the “activity, negative = inhibition” value was -4.04% [at 25.6 µM] (inactive).

Consider `COCCNC(=S)NC1CC2CCCC(C1)N2Cc1cccs1` (centres undefined), for which the “activity, negative = inhibition” value is 0.311% (inactive).

`O=C(NC1CCCCC1)NC1CC2CCC(C1)N2Cc1nnnn1Cc1ccc2c(c1)OCO2` (centres undefined): the “activity, negative = inhibition” value was -28.4% (inactive).

Turning to `CCC[C@@](C)(COC(N)=O)COC(=O)NC(C)C`, the activity, negative = inhibition is 0.255% [at 25.6 µM] (inactive).

`C=CCn1c(O)c(C(C)=NCCCN2CCOCC2)c(=O)[nH]c1=O`: the “activity, negative = inhibition” value is -14.8% (inactive).

Consider `CCOP(=O)(CN(CC)CCNP(=O)(OCC)OCC)OCC`, for which the “activity, negative = inhibition” value was 27.4% (inactive).

What is called AC50 is the concentration giving half of the maximal activity seen.

For the compound `CC(O)(CS(=O)(=O)c1cccc(C(F)(F)F)c1)C(=O)Nc1cccc(C(F)(F)F)c1` (centres undefined), the “activity, negative = inhibition” value was -28.1% (inactive).

`COc1cccc(-n2c(O)c(C=NCCN3CCOCC3)c(=O)[nH]c2=O)c1`: the “activity, negative = inhibition” value is 4.03% (inactive).

As for `NCC#Cc1ccccc1`, the AC50 was 3.16 µM (active).

For the compound `Cc1ccc2cc3cc(C(=O)N4CCC5(CC4)OCCO5)oc3nc2c1`, the AC50 is 2.51 µM (active).

On to `Cc1ccccc1-c1cncnc1NCCc1cnc[nH]1`, for which the concentration at half-maximal activity (AC50) was 5.01 µM (active).

As for `c1ccc(N2CCCC3(CCNCC3)C2)cc1`, the “activity, negative = inhibition” value was -16.7% (inactive).

As to `CCCN1CC[C@@H]2c3cc(O)ccc3CC[C@H]21`, the “activity, negative = inhibition” value is -9.66% (inactive).

As for `Cc1c([C@@H](C)[C@H]2NC[C@H](C)C[C@@H]2O)ccc2c1C[C@@H]1[C@H]2CC=C2C[C@@H](O)CC[C@@]21C`, the activity, negative = inhibition was 1.34% [at 2.29 µM] (inactive).

As to `Cc1noc(C)c1C(=O)N1CCC2(CCCN(CC(C)C)C2)CC1`, the “activity, negative = inhibition” value was -17.1% (inactive).

In the case of `NCCc1ccc(O)cc1`, the “activity, negative = inhibition” value was -14.6% (inactive).

Consider `CC(=O)O[C@H]1CC[C@@]2(C)[C@@H](CC[C@H]3[C@H]2CC(=O)[C@@]2(C)[C@@H]3C[C@H]3CC(C)=CC(=O)[C@H]32)C1`, for which the “activity, negative = inhibition” value is -8.97% [at 2.29 µM] (inactive).
